About 4,100 (1.2%) of roughly 330,000 compounds were called active. No stated cut-off is given here; in the data, active means inhibition above about 50%; inactive means the rest. The list comes from a sample in which actives are over-represented; it also holds similar structures and randomly drawn compounds.
Each molecule was assayed against Sentrin-specific protease 8 (Homo sapiens) (UniProt Q96LD8) (assay: blockers of human SENP8 peptidase activity – biochemical, luminescence, primary screen (AID 2540)). Conditions: purified SENP8, Z-RLRGG-aminoluciferin cleavage, at 10 µM, active compounds read high.
Sentrin-specific protease 8 (Homo sapiens), sequence (Q96LD8 whole entry, looked up): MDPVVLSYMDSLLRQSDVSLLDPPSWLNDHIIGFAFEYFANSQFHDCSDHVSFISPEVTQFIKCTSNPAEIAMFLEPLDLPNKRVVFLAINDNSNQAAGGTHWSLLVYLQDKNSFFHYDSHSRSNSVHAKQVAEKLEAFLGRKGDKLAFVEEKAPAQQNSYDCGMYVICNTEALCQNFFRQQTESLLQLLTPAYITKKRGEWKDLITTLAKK
In the case of `O=C(Nc1ccccc1C(F)(F)F)N1CCCC1c1cccnc1` (centres undefined), the inhibition is reported as 1.35% (inactive). For `CC(C)(C)NC(=O)CN(Cc1cccs1)C(=O)CNS(=O)(=O)c1ccccc1`, the inhibition was 2.68% (inactive). `CCCOc1ccc(C(=O)NCCc2ccccc2)cc1` was tested, and the inhibition was 52% (active). `CC(C(=O)N1CCOCC1)N1c2cccc3cccc(c23)S1(=O)=O` (centres undefined) was tested, and the inhibition was 3.41% (inactive). In the case of `CCOc1ccc(C(=O)Nc2cccc(-c3ccc4nncn4n3)c2)cc1`, the inhibition is reported as -9.4% (inactive). With `CSc1ccc(/C=N\NC(=O)CC(=O)NC(C)C)cc1` the inhibition was 5.31% (inactive). With `O=c1[nH]c(CCl)nc2cc(-c3ccc(Cl)cc3)sc12` the inhibition was 90.6% (active). `COCCCN(C(=O)CSCc1ccc(C)cc1)c1c(N)n(Cc2ccccc2)c(=O)[nH]c1=O` was tested, and the inhibition was -5.5% (inactive). With `Clc1ccc(-c2csc(-c3ccncc3)n2)cc1` the inhibition was -22.5% (inactive). With `COc1cccc(/C=N\Nc2nncc(-c3ccccc3)n2)c1` the inhibition was -14.9% (inactive). For `COc1ccccc1CCNC(=O)C1CCN(C(=O)/C=C/c2ccccc2)CC1`, the inhibition was -12.7% (inactive). For `CN(C)c1nnnn1-c1ccc(Cl)cc1`, the inhibition was 2.64% (inactive). With `Cc1ccc(NS(=O)(=O)c2ccc(C(C)C)cc2)cc1S(=O)(=O)N1CCOCC1` the inhibition was -8.64% (inactive). In the case of `O=C(COC(=O)c1cccnc1Cl)Nc1ccc(S(=O)(=O)N2CCOCC2)cc1`, the inhibition is reported as -1.74% (inactive). For `CC(C)Cn1c(SCC(=O)Nc2ccc(Cl)cc2F)nc(O)cc1=O`, the inhibition was 0.222% (inactive). In the case of `CN(CC(=O)NCc1cccnc1)S(=O)(=O)c1cc(Cl)ccc1Cl`, the inhibition is reported as 3.65% (inactive). `O=C(Nc1sc2c(c1-c1nc3ccccc3[nH]1)CCCC2)C1CC1` was tested, and the inhibition was -0.363% (inactive). For `COc1cccc(C(=O)Nc2nnc(S(=O)(=O)N3CCCCC3)s2)c1`, the inhibition was -11% (inactive). `C#CCOCCOCCOCCNc1nc(N2CCN(C(=O)[C@H](CCCN=C(N)N)n3cc(C(N)[C@@H](C)CC)nn3)CC2)nc(N2CCN(C(=O)[C@H](CO)n3cc([C@@H](N)C(C)C)nn3)CC2)n1` (some centres undefined) was tested, and the inhibition was 5.69% (inactive). With `COC(=O)c1ccc(/C=N/N2C(C)CCCC2C)cc1` (centres undefined) the inhibition was -6.16% (inactive). With `O=C(Nc1ccn(Cc2ccccc2)n1)c1n[nH]c([N+](=O)[O-])c1Cl` the inhibition was 97.2% (active). With `O=C1c2ccccc2C(=O)N1CCC#Cc1ccc2cc(C3(O)CCCCC3)oc(=O)c2c1` the inhibition was -2.91% (inactive). With `O=C(Nc1ccc(N2CCOCC2)cc1)c1ccc2c(c1)OCO2` the inhibition was 12.3% (inactive). With `COC(C/C=C/C(=O)[C@@H](C)OCc1ccccc1)OC` the inhibition was -1.1% (inactive). For `CCn1c(SCC(=O)NC2CC2)nnc1-c1ccccc1OC`, the inhibition was -9.1% (inactive). In the case of `Cn1c(CCN2CCCCCC2)nc2cc(NC(=O)Nc3ccccc3)ccc21`, the inhibition is reported as 1.11% (inactive). With `COc1ccc(N(CC(=O)NCCSCc2cccc(Cl)c2)S(C)(=O)=O)cc1` the inhibition was 4.81% (inactive). With `COc1ccc([N+](=O)[O-])cc1NC(=O)C(C)OC(=O)C1c2ccccc2Oc2ccccc21` (centres undefined) the inhibition was -5.39% (inactive). For `S=c1[nH]nc(-c2cc(-c3ccsc3)n[nH]2)n1-c1ccccc1`, the inhibition was 2.29% (inactive). In the case of `O=C(NCCOc1cccnc1)c1ccc(OC2CCN(Cc3ccccn3)CC2)cc1`, the inhibition is reported as -5.27% (inactive). `COc1ccc(N2CCN(C(=O)CNS(=O)(=O)c3ccc(C)c(C)c3)CC2)cc1` was tested, and the inhibition was -6.38% (inactive). With `COCCOC(=O)c1sc(=S)n(CCOC)c1N` the inhibition was -1.86% (inactive). For `Cc1ccccc1NS(=O)(=O)CCCCC(Cl)(Cl)Cl`, the inhibition was 7.88% (inactive). In the case of `Oc1ccc(N=Nc2nccs2)c(O)c1`, the inhibition is reported as 72.7% (active). For `CC[N+](C)(CC)CCC[n+]1c(-c2ccccc2)c2cc(N)ccc2c2ccc(N)cc21`, the inhibition was 96.5% (active). With `O=C(COC(=O)c1ccc(S(=O)(=O)Nc2ccccc2)cc1)NCC1CCCO1` (centres undefined) the inhibition was -2.95% (inactive). For `COc1ccc(-n2ncc3c(SCC(=O)NNC(C)=O)ncnc32)cc1`, the inhibition was 53.4% (active). `O=C(NCc1cccnc1)c1cccc(-c2cc3ccccc3oc2=O)c1` was tested, and the inhibition was -8.55% (inactive). `CCc1noc(C)c1C(=O)Nc1nc(-c2ccccc2)cs1` was tested, and the inhibition was -12.4% (inactive). For `CCOc1nnc(C)c2c(C)n(-c3cccc(Cl)c3)nc12`, the inhibition was 8.66% (inactive). In the case of `O=C(CCC(=O)c1cccs1)Nc1nc2ccccc2s1`, the inhibition is reported as -9.74% (inactive). With `Cc1ccc(-n2ncc3c(Nc4cccc(C(=O)O)c4)ncnc32)cc1` the inhibition was 90.4% (active). `O=[N+]([O-])c1ccc2oc(-c3cccc(O)c3)nc2c1` was tested, and the inhibition was 84.7% (active). `CC(C)n1c(COc2ccccc2)nc2ccccc21` was tested, and the inhibition was -6.45% (inactive). In the case of `CC(C)[C@H](NC(=O)N1c2ccccc2NC(=O)[C@@H]1C(C)C)C(=O)N[C@H](C(=O)O)c1ccccc1`, the inhibition is reported as -11.1% (inactive). `O=C(Nc1cccc2cccnc12)c1cccc(Cl)c1` was tested, and the inhibition was 8.84% (inactive). For `COc1cc(/C=C(\C#N)c2nc3ccccc3[nH]2)ccc1O`, the inhibition was 91.8% (active). With `C[C@@H]1CC[C@]2(O[C@@H](CCO)C[C@H](O)[C@H]2O)O1` the inhibition was 1.7% (inactive). For `COc1ccc(-c2noc(CNC(=O)C(C)Oc3ccccc3)n2)cc1` (centres undefined), the inhibition was -0.358% (inactive). For `N=c1oc2ccccc2cc1C(=O)N/N=C/c1ccccc1`, the inhibition was 86.5% (active). In the case of `O=C(Nc1cccc(Cl)c1)Nc1ccccc1NS(=O)(=O)c1cccs1`, the inhibition is reported as 11.3% (inactive). `CC(C)CN(Cc1c(O)ccc2c(=O)c(-c3ccccc3)coc12)CC(C)C` was tested, and the inhibition was -6.97% (inactive). In the case of `O=C(CSc1nccc(=O)[nH]1)Nc1ccc(N2CCOCC2)c(Cl)c1`, the inhibition is reported as 2.95% (inactive). In the case of `Cc1c(C(=O)N(C)CCc2cnn(C)c2)oc2c(F)cccc12`, the inhibition is reported as 3.74% (inactive). `NC(=O)CC[C@@H]1NC(=O)[C@@H]2CCCN2C(=O)c2cc([N+](=O)[O-])cc(F)c2NCCC[C@@H](C(N)=O)NC1=O` was tested, and the inhibition was -2.54% (inactive). With `CCOC(=O)c1sc(N(Cc2ccccc2)C(=O)CN2C(=O)CN(C)C2=O)nc1C` the inhibition was 5.69% (inactive). In the case of `Cn1cccc1C(=O)OCC(=O)NCCc1ccccc1`, the inhibition is reported as -2.12% (inactive). `Cc1ccc(NC(=O)Nc2nnc(-c3ccncc3)s2)cc1` was tested, and the inhibition was -9.37% (inactive). With `COc1ccc(NC(=O)C2CCCN(S(=O)(=O)c3cccc4cccnc34)C2)cc1` (centres undefined) the inhibition was 6% (inactive). In the case of `Cc1oc(-c2cccc(Cl)c2)[n+]([O-])c1C`, the inhibition is reported as -7.45% (inactive). With `CC1(C)CC(=O)C(C=NCCN2CCN(C(=S)Nc3cccc(Cl)c3)CC2)=C(O)C1` the inhibition was 0.407% (inactive). In the case of `COc1ccc(NC(=O)Nc2cccc3cccnc23)cc1`, the inhibition is reported as 81% (active). With `CCN(CC)c1ccc(S(=O)(=O)N2CCCCC2)cc1NC(=O)C1=COCCO1` the inhibition was -1.53% (inactive). In the case of `CC(C)n1cnc2c(NCc3ccccc3)cc(OCC3CCN(C)CC3)cc21`, the inhibition is reported as 44.5% (inactive). `O=C(CSC(=S)N1CCOCC1)c1ccccc1` was tested, and the inhibition was 59.3% (active). For `CCOC(=O)c1cnc(COc2ccccc2Cl)[nH]c1=O`, the inhibition was -10.8% (inactive). With `CCN1CCN(c2ccc(S(=O)(=O)N3CCCCC3)cc2NC(=O)c2cccc(NC(C)=O)c2)CC1` the inhibition was -4.93% (inactive). `O=C(NCCCN1CCOCC1)c1cnn2c(-c3ccccc3)cc(-c3ccccc3)nc12` was tested, and the inhibition was -0.117% (inactive). With `O=C1CCC(C(=O)N2CCN(c3ccccc3Cl)CC2)CN1CC1CCCCC1` (centres undefined) the inhibition was -2.96% (inactive). With `N#Cc1c(N2CCCCC2)nc(N)c2c(N)nc(SCC(=O)O)cc12` the inhibition was 70.8% (active). For `Cc1ccc(S(=O)(=O)NC(=O)c2cccc(C)c2)cc1`, the inhibition was -5.51% (inactive). For `O=C(COC(=O)c1cnccn1)Nc1cccc2ccccc12`, the inhibition was 1.04% (inactive). For `O=C(Nc1nnc(C2CC2)s1)c1cc(Cl)sc1Cl`, the inhibition was -4.61% (inactive). In the case of `N#CCc1c(C#N)c(N)nc(N2CCCC2)c1C#N`, the inhibition is reported as 0.98% (inactive). For `Cc1cccnc1CCNC(=O)C1CCC(=O)N(Cc2cccc(F)c2)C1` (centres undefined), the inhibition was -1.77% (inactive). `Cc1ccc(C(=O)O/N=C(\N)c2ccccn2)cc1Cl` was tested, and the inhibition was 78% (active). With `CCOc1ccc(N/C=C/C(=O)c2cc(OC)c(OC)c(OC)c2)cc1` the inhibition was -9.53% (inactive). In the case of `O=C(Nc1ccc2ccccc2c1)/C(=C\c1ccc2c(c1)OCO2)NC(=O)c1ccco1`, the inhibition is reported as 10.3% (inactive). With `CCCCSc1nnc(-c2ccc(C)cc2)o1` the inhibition was 33.5% (inactive). For `COc1ccc(C(=O)Nc2cccc(S(C)(=O)=O)c2)cc1`, the inhibition was -4.36% (inactive). For `CC(CNc1ccc([N+](=O)[O-])cc1)NC(=O)c1ccccc1Br` (centres undefined), the inhibition was 0% (inactive). In the case of `CCCOc1ccc(CNC(=O)C2CCN(c3nn4c(=O)cc(C)nc4s3)CC2)cc1`, the inhibition is reported as 7.56% (inactive). For `COc1ccc(CCc2nc(-c3cccs3)no2)cc1`, the inhibition was -14.5% (inactive). For `CNC(C)C#Cc1ccc2sc3cc(OC)c(OC)cc3c(=O)c2c1` (centres undefined), the inhibition was 70.5% (active). With `CC(NC(=O)c1cc2cc(Cl)ccc2oc1=N)c1ccccc1` (centres undefined) the inhibition was -6.62% (inactive). With `O=C(Oc1ccc(-c2nc(-c3ccccn3)no2)cc1)c1ccccc1` the inhibition was 97.3% (active). For `O=C(Nc1ccc(Cl)cn1)c1ccc2c(c1)OCCO2`, the inhibition was 75.8% (active). With `O=C(NCCc1cccc(F)c1)C1CCCN(c2nc3ccccc3s2)C1` (centres undefined) the inhibition was 12.2% (inactive). For `O=C(O)c1c(NC(=O)N2CCCC2)sc2c1CCCC2`, the inhibition was -9.81% (inactive). In the case of `CCOCC(=O)Nc1ncc(S(=O)(=O)c2ccc([N+](=O)[O-])cc2)s1`, the inhibition is reported as 1.6% (inactive). `CNC(=O)c1sc(NCc2ccccc2OC)nc1C` was tested, and the inhibition was 0.124% (inactive). `Cc1ccc(NC(=O)c2cc(-c3ccccc3O)n[nH]2)cc1C` was tested, and the inhibition was -13.8% (inactive). With `CSCc1ccc(C(=O)Nc2cc(C)cc(C)c2)cc1` the inhibition was 72.8% (active). In the case of `CCCc1ccc(OCCNC(=O)c2ccco2)cc1`, the inhibition is reported as 2.92% (inactive). In the case of `Cc1cccc(NC(=O)c2ccc3ccccc3n2)n1`, the inhibition is reported as 61.5% (active). `CC(C)Oc1ccc(C(=O)NCC(=O)Nc2ccc3c(c2)CCC3)cc1` was tested, and the inhibition was 6.91% (inactive). In the case of `COc1ccc(C(=O)/C=C/Nc2ccccn2)cc1`, the inhibition is reported as 95.5% (active). `CC(=O)c1ccc(NC(=O)c2ccc3c(Cl)c4c(nc3c2)CCCC4)cc1` was tested, and the inhibition was -0.476% (inactive). With `COc1ccc(CNC(=O)COc2ccccc2C(=O)c2cnn(-c3ccccc3)c2)cc1OC` the inhibition was 55.6% (active).

— PubChem BioAssay AID2540 (Sanford-Burnham Center for Chemical Genomics, 2010)
